This is a sample that favours compounds with a hit; in the whole collection about 2.6% have one here.
Cruzain Triton = cruzain (T. cruzi) inhibition with detergent; purified cruzain, Z-FR-AMC fluorescence, 0.01% Triton; Potency, µM, usual class: inhibitors; 200,000 compounds, 0.43% hits; AID 1478; further: nearly all actives have a fitted effect of over 40% in size
Target sequence (P25779 123-467 limits assumed): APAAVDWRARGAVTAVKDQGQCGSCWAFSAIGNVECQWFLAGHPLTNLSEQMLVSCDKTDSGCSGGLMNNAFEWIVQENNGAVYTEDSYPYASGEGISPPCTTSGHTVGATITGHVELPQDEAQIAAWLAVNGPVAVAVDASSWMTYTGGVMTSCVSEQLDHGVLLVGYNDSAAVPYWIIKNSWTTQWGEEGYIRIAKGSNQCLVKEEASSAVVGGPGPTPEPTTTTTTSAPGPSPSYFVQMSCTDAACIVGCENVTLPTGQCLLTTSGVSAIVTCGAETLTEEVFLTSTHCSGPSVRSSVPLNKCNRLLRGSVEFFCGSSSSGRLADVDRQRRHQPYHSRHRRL
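Enzyme 1.5 nM, Z-FR-AMC 2 uM, NaOAc 100 mM pH 5.5, DTT 5 mM, Triton X-100 0.01%; 15 min RT compound preincubation; kinetic ex360/em450, 60 s delta.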
Cruzain inh noDet = inhibitors of Trypanosoma cruzi cruzain without detergent. P25779. purified cruzain, Z-FR-AMC fluorescence, no detergent. AID 1476. 200,000 compounds, 2.3% hits. Potency, µM, most hits filed as inhibitors; further: nearly all actives have a fitted effect of over 40% in size
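Purified cruzain at 1.5 nM, pre-incubated 15 min with compound at room temperature in 100 mM sodium acetate pH 5.5, 5 mM DTT, 0.00005% Triton X-100. Reaction started with 2 uM Z-FR-AMC; AMC fluorescence increase over 60 s gives rate.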
Each line names hits and unclear results; the compound was inactive in the other large screens. The call rests on the fitted dose curve; in most records, active means well fitted curve in the direction sought with a large enough effect; inconclusive means small, poorly fitted or top-dose-only effect, or another doubt; inactive means no such curve, though single readings can be large; an effect the other way counts as inactive or inconclusive.

CCCCNC(=O)CC1C(=O)N(Cc2ccccc2)C(C)c2nc3ccccc3n21 (stereo not given)	Cruzain inh noDet 13µM
O=C1OCC2=C1C(c1ccc(F)cc1)Sc1ccccc1N2 (stereo not given)	none
Cc1ccccc1-c1ccc2ncnc(NCc3cccnc3)c2c1	none
Cc1ccc(NC(=O)c2ccc3c(c2)NC(=O)c2ccccc2S3)c(Cl)c1	none
C[C@@H]1C(c2ccc(F)cc2)=NN(c2ccccc2)[C@H]1C(=O)N1CCOC1=O	none
Cc1cc(C)cc(Nc2cc(C)nc3nc(-c4ccco4)nn23)c1	none
C/C(=N/NC(=O)c1ccc(Cl)s1)c1ccc(NC(=O)COc2ccc(Cl)cc2)cc1	Cruzain inh noDet 20µM
Cc1ccc(C2=N/C(=C/c3cccs3)C(=O)N2Nc2ccccc2)cc1	Cruzain inh noDet 25.1µM
CCOC(=O)CC(CC(C)=O)C(=O)OCC (stereo not given)	none
Cc1csc(SCC(=O)c2cc(C)n(Cc3cccs3)c2C)n1	none
COc1ccc(N2CCN(Cc3cc(=O)oc4cc5c(cc34)CCCC5)CC2)cc1	Cruzain inh noDet 12.6µM
COc1ccc(S(=O)(=O)NCC(c2ccc(N(C)C)cc2)N2CCc3ccccc32)cc1F (stereo not given)	Cruzain inh noDet inconclusive
Cc1ccc(S(=O)(=O)n2nc(-c3ccco3)nc2NCc2ccc(N(C)C)cc2)cc1	none
CC(=O)NCCCc1nc2ccccc2n1Cc1ccc(C)cc1	none
O=C(CCc1ccccc1)c1ccc2c(c1)OCCCO2	Cruzain inh noDet inconclusive
O=C(CSc1nc2c([nH]c3ccccc32)c(=O)n1-c1ccccc1F)Nc1cccc(Cl)c1	Cruzain inh noDet 13µM
CCOC(=O)C1CCN(C(=O)c2cc3ccc4ccc(C)[nH]c4c3n2)CC1	none
CC1CN(c2oc(Cc3cccc4ccccc34)nc2C#N)CC(C)O1 (stereo not given)	Cruzain inh noDet inconclusive
Cc1cccc(-n2nc(C(=O)Nc3ccccc3)n3c(=O)cc(-c4ccccc4)nc23)c1	Cruzain inh noDet 7.9µM
Cc1cc(C)cc(N2CCn3c2nc2c3c(=O)n(C/C=C/c3ccccc3)c(=O)n2C)c1	none
CCOC(=O)N1CCN(C(=O)Cc2ccc(Cl)cc2)CC1	none
Cc1cccc(NC(=O)CCN2CCN(c3ccccc3F)CC2)c1	none
Cc1ccc(-n2ncc(C(=O)NCCN3CCN(C)CC3)c2C2CCN(C(=O)OC(C)(C)C)CC2)c(C)c1	none
Cc1ccc(OCC(=O)NCC(=O)OCc2cc(=O)n3nc(CC(C)C)sc3n2)cc1	none
O=C(COc1ccccc1)NC1CCCCC1	none
O=C(NCc1ccccc1)c1cnc2sc(N3CCCC3)nn2c1=O	none
Cc1cc(Cl)ccc1NS(=O)(=O)c1c(C(=O)N2CCC(C)CC2)c(C)n(C)c1C	Cruzain inh noDet inconclusive
O=C(NC(=S)Nc1ccccc1N1CCCCC1)c1ccc(-c2cccc([N+](=O)[O-])c2)o1	Cruzain inh noDet 5.01µM
Cc1ccc2c(CC(=O)Nc3ccc(S(=O)(=O)N4CCCCC4)cc3)coc2c1C	Cruzain inh noDet 25.1µM
COc1ccc(CNC(=O)c2ccc(Cn3c(=O)c4cccn4c4cccnc43)cc2)c(OC)c1	none
Cc1cccc(COc2ccc(-c3cc(C(F)(F)F)n4nc(C)cc4n3)cc2)c1	none
Cc1ccc(N2C(=O)C(Cl)=C(N3CCOCC3)C2=O)cc1Cl	Cruzain Triton 7.1µM, Cruzain inh noDet 7.9µM
CC1CCN(CCCNC(=O)c2cc(Sc3ccc(F)cc3)nc3ccccc23)CC1	none
COc1cc(/C=N/NC(N)=S)cc(Br)c1OCc1ccccc1F	Cruzain Triton 0.56µM, Cruzain inh noDet 0.2µM
COc1cc(NC(=S)NCCC(c2ccccc2)c2ccccc2)cc(OC)c1	Cruzain inh noDet 32µM
O=C(Nc1nnc(SCc2cccc3ccccc23)s1)C1COc2ccccc2O1 (stereo not given)	Cruzain inh noDet 25µM
CN1CCN(c2ccc(NC(=O)CSc3ccccc3)cc2F)CC1	none
O=C(N/N=C/c1cccc([N+](=O)[O-])c1)c1cc2ccccc2o1	Cruzain inh noDet inconclusive
O=C(c1cc(C(F)(F)F)cc(C(F)(F)F)c1)N1CCC2(CC1)CCN(c1ccccn1)CC2	none
CCOc1ccc(Nc2nc(N)c(C(=O)c3ccccc3Cl)s2)cc1	Cruzain inh noDet inconclusive
Cc1ccc(SCC(=O)Nc2ccc(N3CCN(c4ccccc4)CC3)c(F)c2)cc1	Cruzain inh noDet 10µM
NC(N)=N/N=C(\c1ccc(Cl)cc1)C1CC1	none
CC1(C)C2([N+](=O)[O-])CN3CC1([N+](=O)[O-])CN(C2)C3c1ccccc1 (stereo not given)	Cruzain inh noDet 20µM
CSc1ncc2c(n1)-c1ccccc1N(Cc1ccccc1)S2(=O)=O	none
O=C1CN(C(=O)CSc2nnc(-c3ccccc3)n2Cc2ccc3c(c2)OCO3)c2ccccc2N1	Cruzain Triton 28µM, Cruzain inh noDet 13µM
O=C(Oc1ccc(/C=N/NC(=O)c2ccccc2O)cc1)c1ccccc1	none
Cc1ccccc1OCC(=O)N/N=C/c1cccc(Oc2ccc([N+](=O)[O-])cc2[N+](=O)[O-])c1	Cruzain inh noDet inconclusive
COc1ccc(-c2oc3ncn4nc(-c5ccccc5Cl)nc4c3c2-c2ccc(OC)cc2)cc1	none
CCOC(=O)c1ccc(-c2ccc(/C=C(\C#N)C(=O)Nc3c(C)cccc3Cl)o2)cc1	none
Cc1ccccc1Cn1ccc(-c2ccc(Cl)cc2)c(C#N)c1=O	Cruzain inh noDet 25µM
CC(C)(C)C1CCc2onc(C(=O)Nc3cccc(O)c3)c2C1 (stereo not given)	none
Clc1ccccc1-c1nnc2sc(-c3ccc4c(c3)OCO4)nn12	Cruzain inh noDet inconclusive
Cc1ccc2oc3c(c(=O)c2c1)C(c1ccc(OCC(N)=O)cc1)N(Cc1ccc2c(c1)OCO2)C3=O (stereo not given)	none
O=c1cc(CN2CCN(Cc3ccccc3)CC2)c2cc(Cl)ccc2o1	none
O=C(NC(=S)Nc1cccc(Cl)c1N1CCCCC1)c1ccc2c(c1)OCCO2	Cruzain inh noDet 12.6µM
COc1ccc(/C=C/C(=O)Oc2cccc(/C=N/NC(=O)COc3c(C)cccc3C)c2)cc1	Cruzain inh noDet 16µM
O=C(N/N=C/c1c[nH]c2ccccc12)c1cccc([N+](=O)[O-])c1	none
Cc1cc(/C=C2/NC(=O)N(Cc3ccccc3F)C2=O)c(C)n1C(C)C	Cruzain inh noDet 25µM
O=c1c2cc3c(cc2n(Cc2ccc(Cl)cc2)c(=O)n1Cc1nc(-c2ccccc2)no1)OCO3	none
O=C(CCN1CCCC1Cc1ccccc1)c1ccc2c(c1)OCCO2 (stereo not given)	Cruzain Triton 25.1µM, Cruzain inh noDet 20µM
COc1ccc(OC)c(CNS(=O)(=O)c2ccc(-c3coc(C)n3)cc2)c1	none
Cc1ccc(C(=O)Nn2c(O)c(C=C3N=c4ccccc4=N3)sc2=S)cc1	none
Cc1cccc(NC(=O)CSc2nc3ccc(NC(=O)CSc4nnnn4-c4ccccc4)cc3s2)c1C	Cruzain inh noDet inconclusive

Assay outcomes deposited in PubChem BioAssay by National Center for Advancing Translational Sciences (NCATS).
